Assay outcomes (PubChem BioAssay)
Compounds with a hit are over-represented: about 7.3% of the library has one in this group of screens.
SMN2 splice enh: enhancers of SMN2 splice variant expression; Potency, µM (top dose mostly 46.1 µM), without a hit: at the highest dose activity change, positive = activation, hits mostly activators; HEK293 SMN2-luciferase splicing reporter, luminescence, 30-36 h; 2.8% of 210,000 active; further: % of control where 0% means no effect; nearly all actives have a fitted effect of over 55% in size
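HEK293 cells carry an SMN2 minigene-luciferase reporter in which exon 7 inclusion puts luciferase in frame. Cells were seeded at 2000 cells/well, attached for 10-12 hours, then exposed to compounds for 30-36 hours at 37C before ONE-Glo luminescence.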
ELG1 genotoxic: inducers of genotoxicity in HEK293T ELG1-luciferase cells. HEK293T ELG1-luciferase reporter, luminescence, 16 h. Potency, µM (highest dose often 46 µM), without a hit: at the highest dose activity change, positive = activation, most hits filed as activators. 1.3% of 330,000 active. AID 504466; further: % of control where 0% means no effect; nearly all actives have a fitted effect of over 60% in size
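Luminescence read-out: rising ELG1-luciferase signal, reflecting elevated ELG1 protein under genetic stress, flags genotoxic compounds. Cells were treated for 16 hr at 37 °C before ONE-Glo detection.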
FLuc counter: inhibits or activates purified firefly luciferase, miR-21 counter-screen | 6.9% of 360,000 active | Potency, µM (series often up to 57.5 µM), without a hit: at the highest dose activity change, negative = inhibition, most hits filed as inhibitors | P08659 | AID 588342 | purified FLuc, Km substrates, luminescence inhibition;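 further: plate controls were vehicle for no effect and reference inhibitor for full effect; nearly all actives have a fitted effect of over 55% in size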
Target sequence (P08659 whole entry, looked up): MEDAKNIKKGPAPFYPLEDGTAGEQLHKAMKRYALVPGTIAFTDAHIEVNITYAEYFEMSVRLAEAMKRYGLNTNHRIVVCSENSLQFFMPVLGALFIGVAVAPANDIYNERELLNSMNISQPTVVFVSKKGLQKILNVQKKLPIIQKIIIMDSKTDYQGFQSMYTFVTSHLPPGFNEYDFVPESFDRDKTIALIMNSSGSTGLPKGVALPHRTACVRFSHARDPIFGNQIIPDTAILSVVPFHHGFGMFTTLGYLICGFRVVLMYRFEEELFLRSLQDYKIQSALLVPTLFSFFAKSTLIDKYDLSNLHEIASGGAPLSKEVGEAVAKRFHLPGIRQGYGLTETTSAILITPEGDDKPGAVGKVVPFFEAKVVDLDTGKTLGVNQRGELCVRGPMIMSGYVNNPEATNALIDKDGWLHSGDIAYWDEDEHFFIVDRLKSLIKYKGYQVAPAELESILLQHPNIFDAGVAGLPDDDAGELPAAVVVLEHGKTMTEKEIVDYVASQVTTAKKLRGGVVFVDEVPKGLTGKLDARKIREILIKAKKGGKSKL
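Biochemical qHTS of compounds, final roughly 60 µM downward over six points, against 10 nM purified firefly luciferase using Km concentrations of substrates (10 uM D-luciferin, 10 uM ATP) in Tris acetate pH 7.5 buffer; luminescence output.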
Rab9 promoter act: Rab9 promoter activation. 2.8% of 320,000 active. Potency, µM (top dose mostly 9.22 µM), for the others: top-dose activation, negative = inhibition, usual class: activators. Huh7 Rab9 promoter-luciferase reporter, luminescence, 24 h; further: % of control where 0% means no effect; nearly all actives have a fitted effect of over 60% in size
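Promoter activation is measured as luciferase luminescence in Huh7 cells stably transfected with a Rab9 promoter–luciferase construct, following 24 h compound exposure at 37 °C and 10 min reagent incubation at ambient temperature.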
p53 reactivator: mutant p53 re-activation in reporter cells; H1299 p53-A138V BP100-luciferase reporter, luminescence, 24 h; Potency, µM (series often up to 92.2 µM), without a hit: at the top dose activity change, positive = activation, most hits filed as activators; 0.063% of 320,000 active; further: % of control where 0% means no effect; nearly all actives have a fitted effect of over 45% in size
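p53-null H1299 cells stably carrying temperature-sensitive p53-A138V and a BP100-luciferase reporter were pinned with compounds (4-point, 1:5 series) and held 24 hrs at 37 deg C. Luminescence was read 10 min after detection reagent.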
NPC1 promoter act: NPC1 promoter activation; Potency, µM (series often up to 9.22 µM), without a hit: at the highest dose activation, actives largely listed as activators; 2.4% of 320,000 active; Huh7 NPC1 promoter luciferase reporter, 24 h; further: % of control where 0% means no effect; nearly all actives have a fitted effect of over 60% in size
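Compounds in DMSO were transferred onto Huh7 NPC1-luciferase reporter cells pre-incubated 2 h; after 24 h at 37 °C, Amplite reagent was dispensed and luminescence recorded 10 min later.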
The depositor's hits bear a star; ? = inconclusive; · = no result shown. The call rests on the fitted dose curve; in most records, active means well fitted curve in the direction sought with a large enough effect; inconclusive means small, poorly fitted or top-dose-only effect, or another doubt; inactive means no such curve, though single readings can be large; an effect the other way counts as inactive or inconclusive. Potency means the concentration at half of the fitted maximal effect.

SMILES	SMN2 splice enh	ELG1 genotoxic	FLuc counter	Rab9 promoter act	p53 reactivator	NPC1 promoter act
Oc1ccccc1-c1cc(-c2ccc3c(c2)OCCO3)n[nH]1	3.16µM*	0.366µM*	0.338µM*	0.708µM*	?	0.501µM*
Cc1ccc(CNC(=O)CSc2nc3c(sc4ccccc43)c(=O)n2CCCOC(C)C)cc1	·	·	-2.1%	·	·	·
CCN(CC(=O)NC1CCCC1)S(=O)(=O)c1ccc(Br)cc1	·	-4.9%	-1.0%	-1.5%	-11.9%	-3.1%
COCCCNC(=O)c1c(NC(=O)c2cc(=O)c3ccccc3o2)sc2c1CCCC2	·	·	2.9%	·	·	·
O=C(O)c1cc(N/N=C/c2ccc(N3CCOCC3)s2)ccc1Cl	?	?	7.57µM*	3.16µM*	?	?
O=C(Nc1ccc2c(c1)OCCO2)c1cccc(S(=O)(=O)N2CCOCC2)c1	?	?	?	4.47µM*	14.7%	?
COc1cc(/C=N/Nc2nc3ccccc3o2)cc(OC)c1O	-6.5%	14.8%	15.1µM*	8.1%	3.7%	1.0%
Cc1cc2nc(N3C(=O)CNC3=S)sc2cc1C	3.98µM*	18.3µM*	0.536µM*	0.447µM*	-3.8%	0.447µM*
O=C(COc1ccc2ccccc2c1Br)NC(=S)Nc1cccc(CO)c1	?	20.6µM*	8.49µM*	?	7.4%	?
COc1cccc(/C=N/Nc2nnc(C)n2N)c1O	·	-4.1%	-12.9%	8.4%	?	9.2%
CCC(=O)Oc1ccc(C(=O)Nc2cccc(C(=O)NC(C)(C)C)c2)cc1	17.2%	-1.0%	10.7µM*	0.1%	-4.0%	-1.2%
c1ccc(-c2nnc(SCCC3OCCCO3)o2)cc1	11.2µM*	?	15.1µM*	2.51µM*	-0.4%	2.51µM*
N#CC1=C(N)SC(N)=C(C#N)C1c1ccnc2ccccc12	-4.8%	-3.8%	-12.5%	-3.8%	14.6%	-0.9%
Clc1ccc(N2CCN(c3ncnc4c3nc3n4CCCC3)CC2)cc1	·	·	-7.6%	·	·	·
C/C(=N/N=C/c1ccc(N(C)C)cc1)c1ccccc1	0.501µM*	0.366µM*	0.169µM*	0.112µM*	·	0.282µM*
Oc1c(C(c2ccccc2Cl)N2CCCC2)sc2nc(-c3ccco3)nn12 (stereo not drawn)	·	·	-20.0%	·	·	·
COc1ccc2nc(SCc3nc(N)nc(Nc4ccccc4)n3)[nH]c2c1	-12.9%	-0.7%	13.5µM*	13.7%	4.4%	-5.8%
CCN(C(=S)Nc1ccccc1F)C1CCCCC1	-23.5%	-1.7%	2.8%	-1.7%	1.3%	0.0%
COc1ccccc1CNC(=O)c1ccc(Cn2c(SCc3ccccc3)nc3cccnc32)cc1	·	·	4.78µM*	·	·	·
Cc1cccc(C)c1NC(=O)Cn1c(=O)n(Cc2ccccc2)c(=O)c2c(C)c(C(=O)N(C)C)sc21	·	·	-2.9%	·	·	·
Cc1ccc2oc(-c3cccc(NC(=O)c4cccc5c(Cl)cccc45)c3)nc2c1	-5.7%	·	-5.4%	·	·	·
Cc1ccc(C(=O)NNC(=O)CCC(=O)Nc2cc(C)on2)cc1	10.9%	-0.3%	-12.2%	0.7%	5.4%	-1.2%
CCN(CC)S(=O)(=O)c1cccc(C(=O)Nc2nc3cc4c(cc3s2)OCCO4)c1	-77.3%	-18.3%	9.53µM*	-6.4%	1.6%	-2.6%
O=C(COC(=O)CCN1C(=O)/C(=C\C=C\c2ccccc2)SC1=S)Nc1cc(F)ccc1F	-13.9%	3.4%	13.5µM*	-7.3%	0.9%	-1.7%
O=c1c2ccccc2nc2sc3ccccc3n12	14.1µM*	?	5.36µM*	3.98µM*	?	3.98µM*
Cc1cc(-n2nnc3ccccc32)nc2ccccc12	0.224µM*	9.4%	-10.5%	-3.5%	?	2.2%
COc1ccc(-c2noc(CNC(=O)c3ccco3)n2)cc1	-1.3%	·	0.5%	·	·	·
NC(=O)[C@H]1CC2(CC(c3cccc(NC(=O)COc4ccc(Cl)cc4)c3)=NO2)CN1C(=O)Cc1ccc([N+](=O)[O-])cc1 (stereo partly drawn)	·	-13.5%	9.53µM*	-33.8%	4.5%	-35.0%
CCOc1cc(NC(=S)NCC2CCCO2)c(OCC)cc1NC(=O)c1cccc(F)c1 (stereo not drawn)	-12.7%	-7.2%	3.7%	1.2%	1.3%	-3.2%
